Results taken from PubChem BioAssay AID2315 (National Center for Advancing Translational Sciences (NCATS), 2010).
In all, about 290,000 compounds went through this assay and about 27,000 (9.3%) were called active. Shown is part of a subset that was picked to be rich in actives. A number with no mark means an inactive call. Cut-off read from the data, not from the text of the source: active = inhibition mostly above about 28% (no sharp cut-off); inactive = mostly below about 43%.

experiment: A qHTS for Small Molecule Inhibitors of Shiga Toxin; settings: Vero cells, Shiga toxin protein synthesis inhibition reporter; at 38.7 µM, hits give high values; note: 0% is about no effect

Row | SMILES | inhibition
1 | COc1ccc(-c2cc(C(=O)n3cnc4ccccc43)c3ccccc3n2)cc1 | 6.77%
2 | O=C(c1ccc(-c2ccccc2)cc1)C1CCCN(C(=O)c2cncs2)C1 (stereo not given) | 16.3%
3 | CN(C)CCCNC(=O)c1cc(C(=O)Cc2ccc(Cl)cc2)c[nH]1 | -5.52%
4 | O=C(CCS(=O)(=O)c1ccc2c(c1)NC(=O)CS2)NCc1ccccc1Cl | 5.67%
5 | COc1ccc(C(C(O)C(=O)c2c[nH]c3ccccc23)N2CCN(c3ccccc3)CC2)cc1 (stereo not given) | -5.67%
6 | COc1ccc(S(=O)(=O)N2CCOC2CNC(=O)C(=O)NCc2ccncc2)cc1OC (stereo not given) | -13.1%
7 | CNC(=O)c1ccc2nc(NC(C)=O)sc2c1 | 45.1% (active)
8 | CCC(Oc1ccccc1C)C(=O)Nc1ccc(S(=O)(=O)Nc2cc(C)on2)cc1 (stereo not given) | -4.41%
9 | CN(C)CCCNC(=S)N1CCN(c2nc(-c3ccccc3)cs2)CC1 | 23.7%
10 | Cn1c(CO)cnc1SCc1ccccc1 | 65.8% (active)
11 | O=C(CSc1nnnn1C1CCCC1)Nc1ccc2c(c1)OCCO2 | 129% (active)
12 | Cc1cc2oc(=O)cc(CN(C)Cc3ccc(OC(F)F)cc3)c2cc1Cl | 17.5%
13 | Cc1oc2c(F)c(F)c(F)c(F)c2c1S(=O)(=O)Nc1cccc(C(F)(F)F)c1 | -4.67%
14 | Cc1nc2cc(NCc3cccs3)ccc2n1C | 47.7% (active)
15 | CCn1c(SCC(=O)Nc2nccs2)nnc1-c1ccncc1 | -7.47%
16 | Clc1cccc(N=C2NN=C(c3ccc4c(c3)OCCO4)CS2)c1 | 95.2% (active)
17 | COc1cc(CNc2ncn[nH]2)ccc1OCc1ccccc1C | 67.9% (active)
18 | CC(CCc1ccccc1)NC(=O)c1cnc(Cl)c(Cl)c1 (stereo not given) | 3.47%
19 | COc1ccc2c(c1)N(C)/C(=C1/SC(=S)N(NC(C)=O)C1=O)S2 | 7.78%
20 | COc1ccc(-c2ccc(CCC(=O)O)n2NC(=O)c2ccc(C(C)(C)C)cc2)cc1 | 21% (active)
21 | O=C(Oc1ccc([N+](=O)[O-])cc1)c1ccc2ccccc2n1 | -35.6% (active)
22 | COCCn1c(SCC(=O)Nc2cc(Cl)ccc2OC)nc2c(c1=O)SC(C)C2 (stereo not given) | 4.22%
23 | CCOC(=O)[C@@H]1[C@H]2COc3cc(OC)ccc3[C@H]2N2C(=O)N(c3ccc(F)cc3)C(=O)[C@]12C | -4.71%
24 | COc1ccccc1CNC(=O)c1ccc(N(C)S(=O)(=O)c2ccc(C)cc2)cc1 | 4.41%

Row | SMILES | inhibition
25 | C=CCc1cc(S(=O)(=O)c2ccc(O)c(CC=C)c2)ccc1O | -18%
26 | CC1CC(C)CN(c2ccc(S(=O)(=O)N3CCOCC3)cc2)C1 (stereo not given) | 13.9%
27 | COc1cc(CC(=O)Nc2nc(-c3ccc(F)c(F)c3)cs2)cc(OC)c1OC | -5.98%
28 | O=C(N/N=C/c1cccc(O)c1)c1cc2c(ccc3ccccc32)o1 | 6%
29 | Cc1cc(-c2ccc(S(=O)(=O)N3CCN(c4cccc(C(F)(F)F)c4)CC3)s2)on1 | -3.9%
30 | CCC(C(=O)OC)n1cnc2c(oc3ccccc32)c1=O (stereo not given) | 27.3%
31 | COc1ccc(C(=O)NC2CCN(C(=S)Nc3ccccc3)CC2)cc1 | -2.02%
32 | Cc1c(C(=O)NC(=S)NCc2cccnc2)oc2ccccc12 | -22.1%
33 | COC(=O)[C@H](Cc1ccccc1)NC(=O)[C@@H]1C[C@H]1[C@@H](NC(=O)OCc1ccccc1)c1ccccc1 | -13%
34 | Cc1ccc(CN2CCN(/N=C/c3ccco3)CC2)c(C)c1 | 11.6%
35 | COc1ccc(-c2csc(NC(=O)c3ccc(N4C(=O)CCC4=O)cc3)n2)cc1OC | -16.4%
36 | CCc1ccc2nc3sc(C(=O)Nc4nnc(CC)s4)c(N)c3cc2c1 | 48.9% (active)
37 | Cc1c(C(=O)N2CCCc3ccccc32)oc2ccccc12 | 33.8%
38 | COc1ccc(C2NC(=O)C(=O)/C2=C(\O)c2ccc(Cl)cc2)cc1OC (stereo not given) | -18%
39 | Cc1ccc(S(=O)(=O)N2CCN(C(=O)COC(=O)c3c(C)noc3C)CC2)c(C)c1 | -4.13%
40 | CC(C)NC(=O)C(=O)N/N=C/c1ccco1 | -4.96%
41 | CC(=O)c1c(C)oc2ccc(NS(=O)(=O)c3ccc(C(=O)O)cc3)cc12 | 18.1%
42 | CCc1ccc(NC(=O)C(=O)N/N=C(\C)CC(=O)NCCOC)cc1 | 63.4% (active)
43 | COc1cccc(N(CC(=O)Nc2cccc(N(C)S(C)(=O)=O)c2)S(C)(=O)=O)c1 | -9.96%
44 | O=C(CCn1nnnc1CN1CCOCC1)N1CCC(c2ccccc2Cl)C1 (stereo not given) | 11%
45 | CCOC(OCC)c1ccc(/C=C\c2nccc(N)n2)cc1 | 62.4% (active)
46 | Cc1nn(CC(=O)Nc2ccc(F)cc2)c(=O)c2ccccc12 | -1.35%
47 | CN(C(=O)c1cccc(OC2CCN(S(=O)(=O)N(C)C)CC2)c1)C1CCOC1 (stereo not given) | 21.6%
48 | Cc1ccc(S(=O)(=O)N(CC(O)CN2CCCCC2)c2cccc([N+](=O)[O-])c2)cc1 (stereo not given) | -3.58%

Row | SMILES | inhibition
49 | N#Cc1ccc(CSc2nnc(-c3ccccn3)n2-c2ccc(Cl)cc2)cc1 | 9.81%
50 | CN(c1ccc(C(=O)NCCC2=CCCCC2)cc1)S(C)(=O)=O | 89.4% (active)
51 | O=C(Nc1ccncc1)c1ccccc1[N+](=O)[O-] | 5.85%
52 | Cc1ccc2c(c1)N(CC(=O)NCCc1ccc(Cl)cc1)C(=O)c1cccnc1O2 | 4.91%
53 | O=C(c1cnn2ccccc12)N1CCc2ccccc21 | 97.7% (active)
54 | CCOC(=O)N1CCN(S(=O)(=O)c2ccc(Br)cc2)CC1 | 9.83%
55 | N#Cc1cccc(CN2CCC(=O)N(CCO)CC2)c1 | 2.03%
56 | C[C@@H](NC(=O)[C@@H]1Cc2ccccc2CN1)C(=O)NC1CCCC1 | -1.81%
57 | CS(=O)(=O)N1CCc2cc(C(=O)Nc3ccccc3)ccc21 | 3.54%
58 | Cn1nccc1C(=O)N1CCCC(C(=O)c2ccc(Oc3ccccc3)cc2)C1 (stereo not given) | -15.3%
59 | O=C(CSc1ccc(-c2ccccc2)nn1)NCC1CCCO1 (stereo not given) | 20.8%
60 | CC(=O)OCc1cc2cc(C)ccc2[nH]c1=O | -8.28%
61 | O=C(CN(Cc1ccccc1)C(=O)CCC(=O)Nc1ccccn1)NCCc1ccccc1 | -11.7%
62 | C/C(=N/NS(=O)(=O)c1ccccc1)c1ccc(NC(=O)C(F)(F)F)cc1 | -9.75%
63 | CCN(CC(=O)NCc1ccco1)S(=O)(=O)c1ccc(F)cc1 | -12.2%
64 | CCOc1ccc(N2C(=O)CC(N(CCc3ccc(OC)c(OC)c3)C(=S)Nc3ccccc3)C2=O)cc1 (stereo not given) | 9.09%
65 | CCS(=O)(=O)Nc1ccc(C(=O)NCCSc2ccccc2)cc1 | 79.2% (active)
66 | CC1CCC(NS(=O)(=O)c2ccc3c(c2)CC(=O)N3)CC1 (stereo not given) | -4.99%
67 | Cc1nc2sc(C(=O)c3ccccc3)c(N)c2c2c1CCCC2 | 18.1% (active)
68 | CCCC(=O)Nc1ccc(C(=O)N/N=C/c2ccc[nH]2)cc1 | 13%
69 | CCN(CC)c1ccc(NC(=O)c2ccc(Cl)nc2)cc1 | 18.4%
70 | Cc1cc(C)nc(N/N=C/c2ccncc2)n1 | -5.35%
71 | CC(CN1CCC(n2nccc2NC(=O)C2CCCC2)CC1)c1ccccc1 (stereo not given) | -13%
72 | CCOc1ccc(OCc2ccc(C(=O)Nc3cccc(C)n3)o2)cc1 | 42% (active)

Row | SMILES | inhibition
73 | COc1ccc(CCNC(=S)N2CCN(S(=O)(=O)c3ccc(Cl)cc3)CC2)cc1 | -14.7%
74 | CC[C@H](C)[C@H](NC(=O)[C@@H](N)CCC(=O)O)C(=O)N[C@@H](CC(C)C)C(=O)N[C@@H](CC(=O)O)C(=O)N[C@H](C(=O)N1CCC[C@H]1C(=O)N[C@@H](CO)C(=O)N[C@H](C(=O)O)[C@@H](C)O)C(C)C | -4.46%
75 | O=C(CNC(=O)[C@@H]1Cc2ccccc2CN1)NC1CCCCC1 | -13.1%
76 | O=C(OCC#CCSc1nnc(-c2ccncc2)o1)c1sc2ccccc2c1Cl | -13.4%
77 | CCCc1cc(=O)[nH]c(SCC(=O)c2cc(C)n(CCC)c2C)n1 | -17.8%
78 | O=C(c1cccs1)N1CCCC(c2nc(-c3ccc(F)cc3)no2)C1 (stereo not given) | 82.3% (active)
79 | COc1ccc2[nH]cc(CCN3C(=O)c4ccc(C(=O)O)cc4C3=O)c2c1 | 60.8% (active)
80 | CC(=O)NC(CC(=O)Nc1cccc(S(=O)(=O)N2CCCC2)c1)c1ccccc1 (stereo not given) | -34.1%
81 | C=CCN1CCN(C(=O)CCCc2ccccc2)CC1 | 9.38%
82 | COc1cc(/C=C2\CCCc3c2nc2ccccc2c3C(=O)O)cc(Cl)c1O | -3.8%
83 | COc1ccc(N2CCN(C(=O)c3ccc4c(Cl)c5c(nc4c3)CCCC5)CC2)cc1 | -17.4%
84 | O=C(/C=C/c1cccs1)c1cc(Cl)ccc1OC(=O)N1CCOCC1 | 18.1%
85 | Cc1ccc(N2CCN(/N=C/c3cccs3)CC2)cc1 | 13.1%
86 | CC(C)NC(=O)c1ccc(Cl)cc1Cl | 8.65%
87 | CC(=O)Nc1ccc(S(=O)(=O)NC2Cc3ccccc3C2)cc1 | -3.63%
88 | CCOC(=O)Cn1c(=O)n(Cc2ccc(OC)cc2)c(=O)c2cccnc21 | -6.29%
89 | O=C(Cn1cnc2c(cnn2-c2ccccc2)c1=O)NCc1ccccc1 | 31.9%
90 | Cc1cccc(N2CCN(C(C)C(=O)N3CCc4ccccc43)CC2)c1C (stereo not given) | 12.5%
91 | O=C(Nc1ccc2c(c1)CCC2)c1cccc(S(=O)(=O)N2CCN(c3ccc(F)cc3)CC2)c1 | 86.5% (active)
92 | COc1ccc(CNC(=O)CN(c2ccc(OC)c(Cl)c2)S(=O)(=O)c2ccc(C)cc2)cc1 | 15.2%
93 | NC(=S)N/N=C/c1ccc([N+](=O)[O-])cc1 | 4.32%
94 | COc1ccnc2c1c(=O)n(Cc1cccc(F)c1)c(=O)n2C | -2.76%
95 | Nc1nonc1-n1nnc(C(=O)N/N=C/C2CCCCC2)c1-c1ccccc1 | -3.16%
